Where “and” joins values, the source holds several entries; their conditions need not be identical. Identical values can stand only once. Among all 260,000 compounds or so, about 1,500 (0.58%) were called active. Another 5% or so got no clear call; they are omitted.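 Rule for the calls: active = inhibition above a set limit at one or more doses, reproduced on every date tested; inconclusive = results disagree between test dates, or hit never tested in dose response; inactive = the rest.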 A selection follows. Results with a measured potency or affinity are listed apart.

The assay addresses Virion infectivity factor (Human immunodeficiency virus type 1 group M subtype B (isolate BH10)) + Virion infectivity factor (Human immunodeficiency virus type 1 group M subtype B (isolate BRU/LAI)) + Virion infectivity factor (Human immunodeficiency virus type 1 group M subtype B (isolate PCV12)) + Virion infectivity factor (Human immunodeficiency virus type 1 group M subtype B (isolate HXB2)) + DNA dC->dU-editing enzyme APOBEC-3G (Homo sapiens) (UniProt P69720+P69721+P69722+P69723+Q9HC16). Nature of the assay: HIV-1 Vif–A3G interaction blockers – biochemical, TR-FRET, GST-Vif 1-94, biotin-A3G peptide, dose response retest, primary screen (AID 1117319).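 Note: Vif residues 1-94 fused to GST binding biotinylated APOBEC3G peptide 110-148; 0% = full assay without inhibitor and 100% = GST in place of GST-Vif.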 Conditions: TR-FRET GST-Vif / biotin-A3G peptide binding; active compounds read high. (In TR-FRET formats the signal depends on donor and acceptor labels being close together.)
Usually inhibition stands for the relative decrease from the control value, in per cent. For `Cc1noc(C)c1S(=O)(=O)Nc1ccc2c(c1)C(=O)N([C@@H](C)CO)C[C@@H](C)[C@@H](CN(C)CC1CCCCC1)OCCCC[C@@H](C)O2`, the inhibition was 2.32% (inactive).
As for `C[C@@H]1CCCCO[C@H](CN(C)Cc2ccc(C(F)(F)F)cc2)[C@@H](C)CN([C@H](C)CO)C(=O)c2cc(NS(=O)(=O)c3cn(C)cn3)ccc2O1`, the figure is -0.57% (inactive); as for `CCOC(=O)c1c(C)nc(C)c(C(=O)OCC)c1-c1cccc(N)c1`, -1.65% (inactive).
Regarding `CC(C)n1c(SCC(=O)Nc2nc3ccccc3s2)nc2c1c(=O)n(C)c(=O)n2C`, the inhibition was 10.6% (inactive).
As for `NS(=O)(=O)c1cc(Br)c2c(c1)S(=O)(=O)NCN2`, the inhibition is -0.53% (inactive).
Regarding `CCOC(=O)N1CCC(N(CCN(C)C)C(=S)Nc2cccc(Cl)c2C)CC1`, the inhibition is -1.98% (inactive).
`Cc1ccc(N2NC(=O)/C(=C/c3ccc(-c4ccc(Cl)c(C(=O)O)c4)o3)C2=O)cc1`: the inhibition is 0.99% (inactive).
For `O=C1NN(c2ccccc2)C(=O)/C1=C/c1ccc(-c2ccc(Cl)c(C(=O)O)c2)o1`, the inhibition is -2.97% (inactive).
For `CCOc1ccc2[nH]c(=O)c(CN(CCO)C(=O)c3ccc(OC)c(OC)c3)cc2c1` the value was -0.38% (inactive).
`CCN(C(=O)COC(=O)c1cnc(C)cn1)c1c(N)n(Cc2ccccc2)c(=O)[nH]c1=O`: the inhibition is 2.12% (inactive).
Consider `COc1c(O)cc2oc(-c3ccc(O)cc3)cc(=O)c2c1O`, for which the inhibition is 19.4% (inactive).
As for `O=c1cc(-c2ccc(O)c(O)c2)oc2cc(O)cc(O)c12`, the figure is 15.6% (inactive); as for `O=c1cc(-c2ccc(O)c(O)c2)oc2ccc3ccccc3c12`, 10.7% (inactive).
As for `O=c1cc(-c2ccc(O)cc2)oc2cc(O[C@@H]3O[C@H](CO)[C@@H](O)[C@H](O)[C@H]3O[C@@H]3OC[C@](O)(CO)[C@H]3O)cc(O)c12`, the figure is 6.15% (inactive); as for `COc1ccc(CNC(=O)CCC(=O)N2CCN(S(=O)(=O)c3cc([N+](=O)[O-])ccc3C)CC2)cc1`, -6.42% (inactive).
Consider `CN(C)c1ncc(/C=C2/C(=O)NC(=S)N(C3CCCCC3)C2=O)cn1`, for which the inhibition is 1.75% (inactive).
`CCOc1ccc(CCNS(=O)(=O)c2ccc3c(c2)oc(=O)n3C)cc1OCC`: the inhibition is 13.6% (inactive).
With `c1ccc(CN2CCc3[nH]c4ccccc4c3C2)cc1`, the inhibition is -5.69% (inactive).
Consider `CC(C)CC(=O)N1CCN(C(=O)c2cccc(F)c2)CC1`, for which the inhibition is -7.36% (inactive).
With `COc1ccc(OCC(O)CN(C)C(=O)/C=C/c2cccc([N+](=O)[O-])c2)cc1` (stereo unspecified), the inhibition was -4.1% (inactive).
For `O=c1oc(/C=C/c2ccccc2)nc2sc3c(c12)CCC3`, the inhibition is 70.5% (inactive).
For `COc1ccc(/C=C/c2nc3sc4c(c3c(=O)o2)CCC4)cc1` the value was -1.87% (inactive); for `CCc1ccccc1OCC(=O)OCC(=O)N1CC(=O)Nc2ccccc21`, -5.84% (inactive); for `CS(=O)(=O)N(CC(=O)NCc1ccc2c(c1)OCO2)C1CCCCC1`, -13.6% (inactive).
Turning to `CCN(CC)c1ccc(/C=N/N2C(=O)c3ccccc3C2=O)c(O)c1`, the inhibition is 19.7% (inactive).
Regarding `CCN(CC)c1ccc(/C=N/N2CCOCC2)c(O)c1`, the inhibition was -1.22% (inactive).
Turning to `COc1cccc(/C=N/N2CCOCC2)c1O`, the inhibition was 2.44% (inactive).
For `Oc1ccccc1C=NN1CCCCCC1` the value was -3.73% (inactive); for `O=C1c2ccccc2C(=O)N1/N=C/c1ccc(O)c(O)c1`, 29.1% (inactive); for `Oc1cccc(/C=N/N2CCCCC2)c1O`, -5.32% (inactive).
Turning to `CCC(=O)C1CCCN(C(=O)CCc2nnc(C3(c4ccc(Cl)cc4)CCC3)o2)C1` (stereo unspecified), the inhibition was 8.39% (inactive).
Regarding `CCC(C)(C(=O)NC1CCCC1)N(C(=O)c1ccccn1)c1ccc(C)cc1` (stereo unspecified), the inhibition was 5.82% (inactive).
Turning to `CC(=O)Nc1cccc(C(=O)OCC(=O)NNC(=O)c2cccs2)c1`, the inhibition is -1.93% (inactive).
For `Cc1ccc(C2(C)NC(=O)N(CC(=O)Nc3nc(-c4ccccn4)cs3)C2=O)cc1` (stereo unspecified) the value was 0.48% (inactive).
As for `COc1ccccc1OCC(=O)NCC(C)NC(=O)COc1ccccc1OC` (stereo unspecified), the figure is 5.26% (inactive).
For `COc1ccc(-c2cn(-c3ccc(C)cc3)c(=O)n2CC(=O)Nc2cccc(F)c2)cc1` the value was 7.83% (inactive); for `CCOc1cccc2sc(N(CCCN(C)C)C(=O)Cc3ccccc3)nc12`, 3.08% (inactive); for `CCc1c(C)sc(NC(=O)OC)c1C(=O)N1CCOCC1`, -5.04% (inactive).
With `CCc1c(C)sc(NC(=O)OC)c1C(N)=O`, the inhibition is -10.3% (inactive).
With `OC(COCc1ccccc1)CN1CCCC1` (stereo unspecified), the inhibition is 1.73% (inactive).
For `COc1ccc2oc(C(=O)c3ccccc3)c(NC(=O)CN3CCN(C)CC3)c2c1` the value was 1.78% (inactive) and 5.75% (inactive).
